In all, about 52,000 compounds went through this assay and about 1,700 (3.3%) were called active. Rule as the data show it: active = survival mostly below about 52% (no sharp cut-off); inactive = mostly above about 56%. The entries come from a sample that favours actives as a whole.

The assay relates to Wild type. In words: growth inhibition of S. aureus wild type versus tarO mutant, primary screen, teichoic acid synthesis inhibitors, RN4220, OD600 (AID 463173). The conditions noted are these: S. aureus RN4220 wild type/DeltatarO growth, OD600, 18 h, stronger effect = lower value, screened at 18.75 µg/mL (by protocol).
Consider `COc1cc(NC(=O)Cn2c(-c3ccccc3)cc(C(C)=O)c2C)cc(OC)c1`, for which the survival is 92% (inactive). On to `CC(=O)N1c2ccc(S(=O)(=O)NCC3CCC(C(=O)Nc4cccc(C)c4)CC3)cc2CC1C` (stereo unspecified), for which the survival is 91% (inactive). `CCOC(=O)N1CCN(C(=O)c2cnn(-c3cccc(F)c3)c2-n2cccc2)CC1`: the survival is 81% (inactive).

`Cc1ccc(NC(=O)c2c(NC(=O)Cc3ccccc3)sc3c2CCCC3)cc1`: the survival is 49% (inactive). Turning to `CCCn1c(=O)sc2cc(NC(=O)c3ccccc3Cl)ccc21`, the survival was 71% (inactive). In the case of `COc1cc(NC(=O)C2CCN(S(=O)(=O)c3c(C)noc3/C=C/c3ccccc3F)CC2)cc(OC)c1OC` it was 64% (inactive); in that of `Cc1ccc(-n2c(SCc3ccccc3F)nc3[nH]ncc3c2=O)cc1Cl`, 77% (inactive).

As for `CCCCn1nc(NC(=O)c2cccc(Cl)c2)c2cc3ccccc3nc21`, the survival was 86% (inactive). The result for `CC(C)(C)c1ccc(OCCCC(=O)N2CCOCC2)cc1` reads 102% (inactive); that for `CCc1nnc(NC(=O)CSc2nccn2-c2ccc(OC)cc2)s1`, 135% (inactive); that for `COc1ccc(N2CCN(CC(O)COc3ccc(C(C)(C)C)cc3)CC2)cc1` (stereo unspecified), 87% (inactive).

Regarding `CCN(CCCNC(=O)CN1N=C(c2ccccc2)CCC1=O)c1cccc(C)c1`, the survival was 136% (inactive).

For `Cc1nc2nc(SCC(=O)NCCc3ccc(Cl)cc3)nn2c(C)c1Cc1c(F)cccc1Cl`, the survival was -2% (active). With `CCOC(=O)c1cccc(NC(=O)NCCc2c(C)nn(C)c2C)c1`, the survival was 63% (inactive).

Take `O=C1C2=C(Nc3ccccc3SC2c2ccccc2C(F)(F)F)c2ccccc21` (stereo unspecified): the survival is 11% (active). `COc1ccc(OC)c(CNC(=O)C2CCN(S(=O)(=O)c3cn(C)cn3)CC2)c1`: the survival is 82% (inactive).

With `CCC(=O)N1c2ccccc2C(C)(c2ccccc2)CC1(C)C` (stereo unspecified), the survival is -3% (active). The result for `Cc1ccccc1CNC(=O)c1ccc(Cn2c(SCc3cccc(F)c3)nc3cccnc32)cc1` reads 70% (inactive); that for `COc1ccc(-n2ccnc(NCc3ccc(C)cc3)c2=O)cc1OC`, 87% (inactive); that for `CCCCOC(=O)CSc1nnc(-c2ccc(C)cc2)o1`, 8% (active). Take `COc1cc(NC(=O)c2ccccc2)c(OC)cc1NC(=O)CN1CCCCC1`: the survival was 109% (inactive).

For the compound `CCCOC(=O)CSc1ncnc2sc3c(c12)CCC(C)C3` (stereo unspecified), the survival was 7% (active). The result for `COc1ccccc1NC(=O)c1ccc(C)o1` reads 104% (inactive).

For the compound `Cn1cc(-c2cc3n(n2)CCC(=O)N3CCCC(=O)Nc2ccccc2Cl)c2ccccc21`, the survival was -6% (active).

For the compound `O=C(CSc1nc2c([nH]c3ccccc32)c(=O)n1-c1ccc(F)cc1)NCc1ccc(F)cc1`, the survival was 73% (inactive). As for `O=C(CSc1nc2c([nH]c3ccccc32)c(=O)n1-c1ccccc1)Nc1cccc(C(F)(F)F)c1`, the survival was -6% (active). In the case of `COc1ccc(C(=O)/C=C/c2cn(CC(O)CN(CC(C)C)CC(C)C)c3ccccc23)cc1` (stereo unspecified) it was 44% (inactive). The result for `CCN(C(=O)C(=O)Nc1ccc2nc3n(c(=O)c2c1)CCCCC3)c1ccc(F)cc1` reads 94% (inactive); that for `CCOC(=O)c1cnc2c(CC)cccc2c1NCCO`, 116% (inactive).

For the compound `Cc1ccc(CCNC(=O)c2ccc(CSCc3ccccc3Cl)o2)cc1`, the survival was 72% (inactive). For the compound `Cc1cc(S(=O)(=O)N(C)CCc2ccccc2)ccc1-n1cnnn1`, the survival is 99% (inactive). Regarding `CSc1ccccc1-c1nnc(NC(=O)c2ccc3c(c2)OCCO3)o1`, the survival is 123% (inactive). As for `Cc1ccc2ncc(S(=O)(=O)c3ccccc3)c(N3CCCCC3C)c2c1` (stereo unspecified), the survival was 0% (active). Turning to `Cc1cccc(N2CCN(C(=O)CCS(=O)(=O)c3ccc4c(c3)CC(=O)N4C)CC2C)c1` (stereo unspecified), the survival was -4% (active).

Take `COc1ccccc1CNC(=O)c1cccn1-c1nnc(N2CCCC2)s1`: the survival was 81% (inactive). The result for `COC(=O)c1ccc(NC(=O)CCCC(=O)OCC(=O)c2ccc(Cl)cc2)cc1` reads 87% (inactive); that for `CCC(=O)Nc1ccc(-c2nc3ccc(NC(=O)CC)cc3[nH]2)cc1`, 113% (inactive). As for `O=C(CC1(O)C(=O)N(CCc2ccccc2)c2ccc(Br)cc21)c1ccc(F)cc1` (stereo unspecified), the survival is 4% (active). The result for `Cc1ccc(C)c(S(=O)(=O)n2nnc3ccccc32)c1` reads 104% (inactive).

Regarding `COc1cccc(CNC(=O)CN2C(=O)COc3ccc(S(=O)(=O)N4CCCCC4)cc32)c1`, the survival is 100% (inactive).

For the compound `Cc1ccc(C2C(C(=O)/C=C/c3ccccc3)=C(O)C(=O)N2CCO)cc1` (stereo unspecified), the survival is 99% (inactive). As for `Cc1nn(C(=O)c2ccccc2F)c(C)c1S(=O)(=O)N1CCCCCC1`, the survival is 70% (inactive). In the case of `CCCNC(=O)c1cc2n(n1)CCCN(Cc1ccc(C)cc1)C2=O`, the survival was 129% (inactive). For the compound `CCc1ccccc1N(CC)C(=O)c1c(C)oc2ncnc(N3CCOCC3)c12`, the survival was 70% (inactive). Turning to `Cc1oc2c(C)c3oc(=O)c(CC(=O)N4CCCCC4)c(C)c3cc2c1C`, the survival is 83% (inactive).

`Fc1ccc(NCc2ccccc2-c2nnc(-c3ccccc3Cl)o2)cc1`: the survival was 89% (inactive).

In the case of `CCc1ccc(NC(=O)Cn2nnc(C(=O)NCc3ccc(C)cc3)c2N)cc1`, the survival is 69% (inactive). In the case of `Cc1oc(C(C)(C)C)cc1C(=O)NC(Cc1ccccc1)C(=O)O` (stereo unspecified) it was 98% (inactive); in that of `CC(C)OCCCNc1ncnc2sc3c(c12)CCCC3`, 79% (inactive); in that of `COc1ccc(CNC(=O)CSc2nc(-c3ccc(OC)cc3)cc(C(F)(F)F)n2)cc1`, 93% (inactive).

Consider `O=C(NCCCN1CCN(c2ccc(F)cc2)CC1)c1cc2c(s1)-c1ccccc1OC2`, for which the survival was 62% (inactive). In the case of `O=C(NCc1ccccc1)c1ccc(NC(=O)c2nsc3ccccc23)cc1` it was 55% (inactive); in that of `CCOC(=O)c1noc2ncnc(NCc3ccccc3OC)c12`, 72% (inactive). The result for `O=C(CSc1ccccc1)N1CCc2c([nH]c3ccccc23)C1c1ccc(Cl)cc1` (stereo unspecified) reads 64% (inactive); that for `CC(C)(C)C(=O)N1CCCC(c2nc3c(nnn3Cc3ccc(C(C)(C)C)cc3)c(=O)[nH]2)C1` (stereo unspecified), 50% (active); that for `COc1cc2ccccc2cc1C(=O)Nc1cccc(-c2nc3cc(C)c(C)cc3o2)c1`, 58% (inactive). Take `c1ccc(-n2nc3ccc4nonc4c3n2)cc1`: the survival was 104% (inactive). In the case of `CCOc1ccc(C(=O)Nc2ccc(OCc3cc(=O)n4cccc(C)c4n3)cc2)cc1` it was 14% (active). The result for `COCCNC(=O)c1ccc(-c2nc(CN3CCc4ccccc43)c(C)o2)cc1` reads 75% (inactive); that for `Cc1ccc(-n2cccn2)cc1`, 113% (inactive). In the case of `COC(=O)c1ccc(CSc2nc3c([nH]c4ccccc43)c(=O)n2-c2cc(C)cc(C)c2)o1` it was 0% (active); in that of `COc1ccc(C2=C(C(C)=O)Sc3nnc(-c4ccccc4)n3N2C(C)=O)cc1`, 76% (inactive); in that of `CCS(=O)(=O)NCCc1csc2nc(-c3ccc(C)cc3)nn12`, 59% (inactive). On to `CCOc1ccc(NC2SC(=O)N(Cc3ccccc3)C2=O)cc1` (stereo unspecified), for which the survival is 72% (inactive).

Turning to `Cc1ccc(NC(=O)N2CCN(C(=O)c3nsc4ccccc34)CC2)cc1C`, the survival is -6% (active). The result for `Cc1ccc2c(c1)N(C(=O)N1CCC(C(=O)Nc3cccc(F)c3)CC1)CCO2` reads 70% (inactive); that for `COc1ccc(-c2noc(-c3ccc(NCCc4ccccc4)c([N+](=O)[O-])c3)n2)cc1`, 84% (inactive).

With `CNC(=S)N(CCN1CCOCC1)Cc1cc2cc(C)c(Cl)cc2[nH]c1=O`, the survival was 113% (inactive). In the case of `CCOC(=O)c1c(C)oc2nc(C)nc(Nc3cc(C)ccc3OC)c12` it was 85% (inactive). In the case of `Cc1ccc(NC(=O)C2CCN(c3nn4cc(-c5ccc(C)cc5)nc4s3)CC2)cc1` it was 60% (inactive). The result for `Cc1ccc(C)c(N2CCN(c3nc4ccccc4c(=O)n3-c3ccccc3)CC2)c1` reads 10% (active). Regarding `CCOc1cc(C(Nc2cc(C)ccn2)c2ccc3cccnc3c2O)ccc1OC` (stereo unspecified), the survival was 145% (inactive).

As for `Cc1ccc(CCNC(=O)c2cc3c(s2)-c2ccccc2OC3)cc1`, the survival was 95% (inactive). The result for `Cc1nc2c(cnn2-c2ccccc2)c(=O)n1-c1ccccc1` reads 126% (inactive).

Consider `COc1ccccc1N1CCN(c2ncnc3c2cnn3-c2cccc(Cl)c2)CC1`, for which the survival is -4% (active).

Take `CSc1ccc(CCNC(=O)c2cc(C)nc3c2c(C)nn3-c2ccccc2)cc1`: the survival was 124% (inactive).

Turning to `O=C(CCCSc1nc(-c2ccco2)cc(C(F)(F)F)n1)NCC1CCCO1` (stereo unspecified), the survival is 108% (inactive). In the case of `Nc1ccc(S(=O)(=O)N2CCSC2C(=O)O)cc1` (stereo unspecified) it was 101% (inactive); in that of `COc1ccccc1NC(=O)COC(=O)CC(C)(C)CC1=NS(=O)(=O)c2ccccc2N1`, -3% (active); in that of `COC(=O)c1c(NC(=O)COc2ccc(C)cc2Br)sc2c1CCCC2`, 44% (inactive). `CCOc1ccccc1NC(=O)c1c(NC(=O)c2ccccc2C)sc2c1CCC(C)C2` (stereo unspecified): the survival is 75% (inactive). In the case of `Cc1c(C(=O)N2CCC(C)CC2)c(S(=O)(=O)NCc2ccc(Cl)cc2)c(C)n1C` it was 133% (inactive); in that of `Fc1ccc(Nc2ncnc3c2nc2n3CCCCC2)c(F)c1`, 14% (active). The result for `COc1cccc(CCNC(=O)c2cnc3sc(N4CCCCCC4)nn3c2=O)c1` reads 80% (inactive); that for `Cc1oc2ncnc(N3CCOCC3)c2c1C(=O)NCCc1ccccc1`, 85% (inactive); that for `CC1CCN(C(=O)CSc2c3c(nc4ccc(Cl)cc24)CCCC3)CC1`, -1% (active). The result for `COc1ccc(N2CCN(C(=O)c3cccc(NC(=O)c4nsc5ccccc45)c3)CC2)cc1` reads 131% (inactive). Turning to `Cc1ccc(OC(C)C(=O)NCC2(N3CCOCC3)CCCCC2)cc1C` (stereo unspecified), the survival is 86% (inactive). On to `CCCC(=O)Nc1ccc(Cl)c(NC(=O)c2cccnc2Cl)c1`, for which the survival is 114% (inactive).

In the case of `CCOc1ccc(C(CC(=O)Nc2cc(C)c(Cl)cc2OC)N2Cc3ccccc3C2=O)cc1OC` (stereo unspecified), the survival is 65% (inactive). On to `CCCOc1ccccc1C1C(C(=O)Nc2ccccc2)=C(C)Nc2nnnn21` (stereo unspecified), for which the survival was 134% (inactive).

Values taken from PubChem BioAssay AID463173 (ICCB-Longwood Screening Facility, Harvard Medical School, 2010).
